{"source": "PubChem BioAssay (NCATS)", "key": {"[1]": {"assay": "qHTS for Inhibitors of Plasmodium falciparum (GB4) proliferation (AID 504315); further: nearly all actives have a fitted effect of over 50% in size", "in_short": "(§1)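 Erythrocytes infected with P. falciparum line (0.3% parasitemia, 2.5% hematocrit final) incubated with compounds 72 h at 37 °C, 5% CO2; SYBR Green lysis buffer added, fluorescence read next day. Normalized to 0.29 uM artemisinin and DMSO.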"}, "[2]": {"assay": "qHTS for Inhibitors of Plasmodium falciparum (CP250) proliferation (AID 504320)", "in_short": "as §1"}, "[3]": {"assay": "qHTS for Inhibitors of Plasmodium falciparum (7G8) proliferation (AID 504316)", "in_short": "as §1"}}, "note": "Records with an inconclusive call do not appear. Where a call stands in place of a potency, no number is given. Unmarked numbers belong to inactive results. Activity calls are given as the source filed them. The call rests on the fitted dose curve; in most records, active means well fitted curve in the direction sought with a large enough effect; inconclusive means small, poorly fitted or top-dose-only effect, or another doubt; inactive means no such curve, though single readings can be large; an effect the other way counts as inactive or inconclusive. Wherever potency is given: potency means the concentration at half of the fitted maximal effect; nearly all actives have a fitted effect of over 65% in size.", "data": [{"smiles": "COC(=O)[C@H]1[C@@H](C)N(Cc2ccccc2)C(=O)N[C@H]1c1ccccc1", "values": [{"measurement": "Potency", "setting": "[1]", "result": "inactive"}, {"measurement": "Potency", "setting": "[2]", "result": "inactive"}]}, {"smiles": "COC(=O)C1=C(C(=O)OC)[C@@H]2N(C)c3ccc(OC)cc3[C@@]23C[C@@H](C(=O)OC)N(C(=O)CC(C)C)C3=N1", "values": [{"measurement": "Potency", "setting": "[2]", "result": "inactive"}]}, {"smiles": "CCCCn1c(C)cc2c(c1=O)[C@H]1O[C@](c3ccsc3)(Cc3ccccc31)O2", "values": [{"measurement": "Potency", "setting": "[3]", "result": "1690 nM (active)"}, {"measurement": "Potency", "setting": "[2]", "result": "inactive"}]}, {"smiles": "COC(=O)C1=C(C(=O)OC)[C@@H]2N(C)c3ccc(OC)cc3[C@@]23C[C@@H](C(=O)OC)N(S(=O)(=O)c2ccc(Br)cc2)C3=N1", "values": [{"measurement": "Potency", "setting": "[3]", "result": "1510 nM (active)"}]}]}
